These results are taken from PubChem BioAssay (NCATS).

The structures appear in SMILES notation. Inconclusive results are not listed. Entries that show only a call come without a potency. The source made the active and inactive calls. Calls come from the whole dose curve; as a rule, active = well fitted inhibition curve with a large enough effect; inconclusive = small, poorly fitted or top-dose-only effect; inactive = flat fitted curve, though single readings scatter.

The target of the experiment is Ubiquitin carboxyl-terminal hydrolase 1 (Homo sapiens) (UniProt O94782). The experiment in a line: Inhibitors of USP1/UAF1: Pilot qHTS (AID 504865).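 Note: rhodamine fluorescence freed from ubiquitin-rhodamine substrate followed over time; top concentration of the series differs between compounds; nearly all actives have a fitted effect of over 35% in size.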 Particulars: purified USP1/UAF1, Ub-rhodamine cleavage fluorescence; series mostly up to 114 µM. In outline: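 Kinetic fluorescence assay: 1nM USP1/UAF1, 15 min compound preincubation, then 150nM Ub-Rho; 480/540 nm.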
Sequence of Ubiquitin carboxyl-terminal hydrolase 1 (Homo sapiens) (O94782 whole entry, looked up): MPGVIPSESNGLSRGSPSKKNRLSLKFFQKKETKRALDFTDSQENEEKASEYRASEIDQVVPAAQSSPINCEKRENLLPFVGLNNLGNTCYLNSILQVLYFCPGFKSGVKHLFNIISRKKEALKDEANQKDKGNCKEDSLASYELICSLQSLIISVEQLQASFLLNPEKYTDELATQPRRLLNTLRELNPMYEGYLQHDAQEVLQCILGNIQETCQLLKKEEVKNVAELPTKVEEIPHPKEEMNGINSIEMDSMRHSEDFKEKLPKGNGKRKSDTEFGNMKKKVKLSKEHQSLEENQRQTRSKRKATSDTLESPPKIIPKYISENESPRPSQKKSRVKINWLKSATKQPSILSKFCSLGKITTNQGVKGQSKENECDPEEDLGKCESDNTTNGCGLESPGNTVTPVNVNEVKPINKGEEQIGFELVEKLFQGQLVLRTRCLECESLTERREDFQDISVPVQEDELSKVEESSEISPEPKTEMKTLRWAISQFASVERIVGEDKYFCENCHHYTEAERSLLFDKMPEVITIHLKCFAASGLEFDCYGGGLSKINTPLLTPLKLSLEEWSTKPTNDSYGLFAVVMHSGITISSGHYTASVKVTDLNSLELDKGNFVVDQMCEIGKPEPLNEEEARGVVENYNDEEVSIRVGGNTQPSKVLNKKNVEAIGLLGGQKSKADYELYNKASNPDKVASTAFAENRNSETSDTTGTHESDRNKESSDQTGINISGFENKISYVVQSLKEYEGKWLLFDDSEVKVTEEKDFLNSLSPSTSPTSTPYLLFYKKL
Regarding `OC/C=C/c1ccccc1`, the Potency entry is “inactive”.

For `CCCCCCCCCC(=O)NO`, the Potency entry is “inactive”.

Take `O=C(O)CCC/C=C\C[C@@H]1[C@@H](/C=C/[C@@H](O)COc2cccc(Cl)c2)[C@H](O)C[C@@H]1O`: the Potency result was “inactive”.

As to `O=C(/C=C/c1cccc(F)c1)NC1CC1`, the Potency entry is “inactive”.

For the compound `CN1c2c(nc(N)[nH]c2=O)NCC1CNc1ccc(C(=O)NC(CCC(=O)O)C(=O)O)cc1` (stereo not given), the Potency result was “inactive”.

Consider `Oc1ccc(Cl)c2c1CCC2`, for which the Potency result was “inactive”.

Turning to `O[C@@H]([C@H](O)[C@H](O)CBr)[C@H](O)CBr`, the Potency result is “inactive”.

Consider `C[C@]12CCC(=O)C[C@@H]1CC[C@@H]1[C@@H]2CC[C@]2(C)C=CC[C@@H]12`, for which the Potency entry was “inactive”.

For the compound `CCOC(=S)SSC(=S)OCC`, the Potency result is “inactive”.

Regarding `CCC(C)[C@@H](N)C(=O)O` (stereo not given in full), the Potency result was “inactive”.

For the compound `FC(F)(F)COCC(F)(F)F`, the Potency result is “inactive”.

Consider `C[C@H](N)C(=O)N[C@@H](C)P(=O)(O)O`, for which the Potency entry is “inactive”.

As to `Cc1ncc(C[n+]2csc(CCOP(=O)(O)OP(=O)(O)O)c2C)c(N)n1`, the Potency entry is “inactive”.

As to `CC(CN(C)C)CN1c2ccccc2Sc2ccc(C(F)(F)F)cc21` (stereo not given), the Potency result was “inactive”.

In the case of `Cc1cccc(C)c1NC(=O)NC1=CCCN1C`, the Potency entry is “inactive”.

As for `CCOC(=O)Cc1ccc(-c2ccccc2)cc1`, the Potency result was “inactive”.

Regarding `O=C1c2ccccc2CN2C(=O)c3ccccc3CN12`, the Potency result was “inactive”.

With `O=S(=O)(O)CCCS(=O)(=O)O`, the Potency entry is “inactive”.

Regarding `CC1CCCCN1CCCOC(=O)c1ccccc1` (stereo not given), the Potency result is “inactive”.

Take `CN1C(=O)C[C@@H](C(=O)N[C@@H](Cc2cnc[nH]2)C(=O)N2CCC[C@H]2C(N)=O)NC1=O`: the Potency entry is “inactive”.

In the case of `CC(=O)NCCCS(=O)(=O)O`, the Potency result was “inactive”.

Take `FC(F)(F)C(F)(F)C(F)(F)C(F)(F)C(F)(F)C(F)(F)F`: the Potency result was “inactive”.

With `CC(CCc1ccc(O)cc1)NCC(O)c1ccc(O)cc1` (stereo not given), the Potency result was “inactive”.

Take `COc1cc2c(cc1OC)[C@@H](Cc1cc(OC)c(OC)c(OC)c1)[N+](C)(CCCOC(=O)CC/C=C/CCC(=O)OCCC[N+]1(C)CCc3cc(OC)c(OC)cc3[C@H]1Cc1cc(OC)c(OC)c(OC)c1)CC2` (stereo not given in full): the Potency result was “inactive”.

As for `CCOc1ccc(S(=O)(=O)O)c2cccnc12`, the Potency result was “inactive”.

On to `COC(=O)CC[C@H](N)C(=O)O`, for which the Potency result is “inactive”.

For `CC(CNC(=O)c1cccnc1)NC(=O)c1cccnc1` (stereo not given), the Potency entry was “inactive”.

Turning to `CN(Cc1ccccc1)Cc1ccccc1`, the Potency result is “inactive”.

For `CC(C)C1=CC2=CC[C@@H]3[C@](C)(CCC[C@@]3(C)C(=O)O)[C@H]2CC1`, the Potency entry was “inactive”.

`NC(=O)CC[C@@H]1NC(=O)[C@H](Cc2ccccc2)NC(=O)[C@H](Cc2ccc(O)cc2)NC(=O)[C@@H](N)CSSC[C@@H](C(=O)N2CCC[C@H]2C(=O)N[C@@H](CCCN=C(N)N)C(=O)NCC(N)=O)NC(=O)[C@H](CC(N)=O)NC1=O`: the Potency entry was “inactive”.

Regarding `O=C(O)COc1ccccc1/C=N/NC(=O)c1ccncc1`, the Potency result was “inactive”.

For `COc1ccccc1N1CCN(CCCC(=O)c2ccc(F)cc2)CC1`, the Potency entry was “inactive”.

In the case of `CC1=C(/C=C/C(C)=C/C=C/C(C)=C/C(=O)Oc2c(C)c(C)c3c(c2C)CC[C@@](C)(CCC[C@H](C)CCC[C@H](C)CCCC(C)C)O3)C(C)(C)CCC1`, the Potency result was “inactive”.

For the compound `Nc1nc(=O)n([C@@H]2CS[C@H](CO)O2)cc1F`, the Potency result was “inactive”.

On to `O=C(O)C1=C(CSc2nnnn2CS(=O)(=O)O)CS[C@@H]2[C@H](NC(=O)[C@H](O)c3ccccc3)C(=O)N12`, for which the Potency result is “inactive”.
